# In the antibiotic and cytotoxicity screens of Wong et al. (2023):
# Screen size: about 39,000 compounds; about 3,300 (8.5%) were called active. The sample holds actives, similar compounds and a random draw of the others, so the mix is not that of the screen.
# Tested on: HepG2
# Experiment: cytotoxicity call (relative viability < 0.9)
# Details: 10 µM
row,Structure (SMILES),cytotoxicity call
1,COc1ccc2c3c([nH]c2c1)[C@@H](CO)N(C[C@]13CCN(CC1)C(=O)c1ccccc1F)C(=O)Nc1ccc(cc1)F,inactive
2,COc1ccc(CN(C)C[C@@H]2OCCCC[C@@H](C)Oc3ccc(NC(=O)Cc4ccccc4)cc3C(=O)N([C@H](C)CO)C[C@H]2C)cc1,inactive
3,CN[C@H]1CCS(=O)(=O)C1,inactive
4,CC(C)NC(=O)Nc1ccc2c(c1)CC(=O)N([C@@H](C)CO)C[C@H](C)[C@H](CN(C)Cc1ccc(C(=O)O)cc1)O2,inactive
5,C[C@@H]1CCCCO[C@H](CN(C)C(=O)C2CCCCC2)[C@@H](C)CN([C@H](C)CO)C(=O)c2cc(NS(=O)(=O)c3ccc(Cl)cc3)ccc2O1,inactive
6,C[C@H](CO)N1C[C@H](C)[C@@H](CN(C)C(=O)Nc2ccc(F)cc2)OCCCC[C@H](C)Oc2ccc(NC(=O)Nc3ccccc3)cc2C1=O,inactive
7,C[C@H](CO)N1C[C@H](C)[C@@H](CN(C)C(=O)c2cnccn2)Oc2ncc(C#Cc3ccccn3)cc2C1=O,inactive
8,O=C(C[C@H]1CC[C@H]2[C@@H](COC[C@@H](O)CN2S(=O)(=O)c2ccc(F)cc2)O1)N[C@H]1CCN(Cc2ccccc2)C1,inactive
9,O=C(C[C@@H]1CC[C@@H]2[C@H](COC[C@@H](O)CN2S(=O)(=O)c2ccccc2F)O1)N1CCC(Cc2ccccc2)CC1,inactive
10,C[C@@H]1CCCCO[C@@H](CN(C)S(=O)(=O)c2ccc(Cl)cc2)[C@@H](C)CN([C@H](C)CO)C(=O)c2cc(NC(=O)Nc3ccc4c(c3)OCO4)ccc2O1,inactive
11,Cc1ccccc1N1CCN(S(=O)(=O)C[C@]23CC[C@H](C[C@@H]2NC(=O)[C@@H](N)CCS(C)(=O)=O)C3(C)C)CC1,inactive
12,C[C@@H]1CN([C@H](C)CO)C(=O)c2cccc(NS(=O)(=O)c3ccccc3)c2O[C@@H]1CN(C)S(=O)(=O)c1ccccc1,inactive
13,C[C@@H]1CN([C@H](C)CO)C(=O)Cc2cc(NC(=O)Nc3ccc4c(c3)OCO4)ccc2O[C@@H]1CN(C)Cc1ccc(C(F)(F)F)cc1,active
14,C[C@H](CO)N1C[C@H](C)[C@@H](CN(C)Cc2ccc(C(=O)O)cc2)Oc2ncc(C#CCN(C)C)cc2C1=O,inactive
15,C[C@@H]1CN([C@@H](C)CO)C(=O)c2cccc(NC(=O)C3CCOCC3)c2O[C@@H]1CN(C)S(=O)(=O)c1ccc(F)cc1,inactive
16,Cc1ccc(S(=O)(=O)Nc2ccc3c(c2)C(=O)N([C@H](C)CO)C[C@@H](C)[C@H](CN(C)C(=O)C2CCCCC2)OCCCC[C@@H](C)O3)cc1,inactive
17,C[C@@H]1CCCCO[C@@H](CN(C)S(=O)(=O)c2ccc(Cl)cc2)[C@H](C)CN([C@H](C)CO)C(=O)c2cc(NS(=O)(=O)c3cccs3)ccc2O1,active
18,COc1ccc(NC(=O)Nc2ccc3c(c2)C(=O)N([C@@H](C)CO)C[C@H](C)[C@@H](CN(C)Cc2ccc(Cl)c(Cl)c2)O3)cc1,inactive
19,C[C@@H]1CN([C@@H](C)CO)C(=O)c2c(c3ccccc3n2C)-c2ccccc2CO[C@@H]1CN(C)Cc1ccccc1,inactive
20,COc1ccc2c3c(n(c2c1)C)[C@H](CO)N(C[C@]13CN(CC2CCOCC2)C1)C(=O)c1ccc(cc1)F,inactive
21,O=C(Nc1ccc(-c2nc3cc(NC(=O)c4ccccc4Cl)ccc3o2)cc1)c1ccccc1Cl,active
22,CC(C)NC(=O)N(C)C[C@H]1Oc2ccc(NC(=O)Cc3ccccc3)cc2CC(=O)N([C@@H](C)CO)C[C@H]1C,inactive

row,Structure (SMILES),cytotoxicity call
1,COc1ccc(CNC(=O)C[C@@H]2C[C@H]3c4cc(NS(=O)(=O)c5ccc(F)cc5)ccc4O[C@H]3[C@@H](CO)O2)cc1,inactive
2,CCOC(=O)N[C@H]1CCS(=O)(=O)C1,inactive
3,C[C@H](CO)N1C[C@H](C)[C@@H](CN(C)Cc2ccc(-c3ccccc3)cc2)Oc2c(NC(=O)C3CC3)cccc2C1=O,inactive
4,C[C@@H]1CN([C@@H](C)CO)C(=O)c2cc(NC(=O)C3CCCCC3)ccc2O[C@@H](C)CCCCO[C@@H]1CN(C)Cc1ccc(Cl)c(Cl)c1,inactive
5,COc1ccc(S(=O)(=O)Nc2ccc3c(c2)CC(=O)N([C@@H](C)CO)C[C@H](C)[C@@H](CN(C)S(=O)(=O)c2ccccc2)O3)cc1,inactive
6,OC[C@H]1CC[C@@H]2O[C@H](CCc3ccc(C#Cc4ccccc4)cc3)[C@@H](n3cc(-c4ccccc4)nn3)C[C@@H]2O1,active
7,C[C@@H]1CN([C@H](C)CO)C(=O)Cc2cc(NS(=O)(=O)c3ccc(F)cc3)ccc2O[C@@H]1CN(C)Cc1ccc(-c2ccccc2)cc1,active
8,O=C(C[C@@H]1CC[C@H]2[C@@H](COC[C@@H](O)CN2S(=O)(=O)c2ccccc2F)O1)NCc1ccccc1Cl,inactive
9,CNC(=O)[C@H]1O[C@H](n2cnc3c(NCc4cccc(I)c4)nc(Cl)nc32)[C@@H](O)[C@@H]1O,inactive
10,NNC(=S)Nc1cccc(F)c1,inactive
11,C[C@H]1CN([C@@H](C)CO)S(=O)(=O)c2ccc(C#CC3CC3)cc2O[C@@H]1CN(C)Cc1ccccc1F,inactive
12,COc1cccc(S(=O)(=O)Nc2ccc3c(c2)OC[C@@H](C)N(C(=O)Cc2cccnc2)C[C@@H](C)[C@@H](OC)CN(C)C3=O)c1,inactive
13,Cc1ccccc1NC(=N)N=C(N)N,active
14,C[C@@H]1CCCCO[C@H](CN(C)Cc2ccc3c(c2)OCO3)[C@@H](C)CN([C@@H](C)CO)C(=O)c2cc(NC(=O)Nc3cccc4ccccc34)ccc2O1,active
15,C[C@@H]1CN([C@@H](C)CO)C(=O)Cc2cc(NC(=O)CCCN(C)C)ccc2O[C@@H]1CN(C)Cc1ccc(Oc2ccccc2)cc1,active
16,COc1nn(C)cc1-c1n[nH]c(=S)n1C,inactive
17,COc1ccc(S(=O)(=O)N2C[C@@H](O)COC[C@H]3O[C@@H](CC(=O)NCCCN4CCOCC4)CC[C@@H]32)cc1,inactive
18,Cc1noc(C)c1S(=O)(=O)N(C)C[C@H]1OCCCC[C@@H](C)Oc2ccc(NS(C)(=O)=O)cc2C(=O)N([C@H](C)CO)C[C@@H]1C,inactive
19,C[C@H]1CN([C@@H](C)CO)C(=O)Cc2cc(NC(=O)Cc3cn(C)c4ccccc34)ccc2O[C@@H]1CN(C)Cc1ccc(Oc2ccccc2)cc1,inactive
20,CO[C@@H]1CN(C)C(=O)c2ccc(NC(=O)NC(C)C)cc2OC[C@H](C)N(Cc2ccc(-c3ccccn3)cc2)C[C@@H]1C,inactive
21,Cc1ccc(S(=O)(=O)Nc2ccc3c(c2)C(=O)N([C@@H](C)CO)C[C@H](C)[C@@H](CN(C)S(=O)(=O)c2ccc(Cl)cc2)OCCCC[C@H](C)O3)cc1,active
22,CCCCNc1ccccc1,inactive

row,Structure (SMILES),cytotoxicity call
1,C[C@@H]1CN([C@H](C)CO)C(=O)CCCn2nncc2CO[C@H]1CN(C)C(=O)Nc1ccccc1C(F)(F)F,active
2,C[C@H](CO)N1C[C@H](C)[C@H](CN(C)C(=O)Nc2ccc(F)cc2)Oc2c(NC(=O)Nc3cccc4ccccc34)cccc2C1=O,active
3,CO[C@H](CN(C)S(=O)(=O)c1ccc(F)cc1)[C@H](C)CN([C@@H](C)CO)S(=O)(=O)c1cccc(Cl)c1,inactive
4,C[C@H]1CCCCO[C@H](CN(C)Cc2ccc(C(=O)O)cc2)[C@@H](C)CN([C@@H](C)CO)C(=O)c2cc(NC(=O)Nc3ccc(C(F)(F)F)cc3)ccc2O1,inactive
5,COc1ccc2c3c([nH]c2c1)[C@H](CO)N(Cc1ccc(cc1)Cl)C[C@]13CN(CCc2ccccc2)C1,active
6,C[C@H]1CN([C@@H](C)CO)C(=O)c2cc(C#CCc3ccccc3)cnc2O[C@@H]1CN(C)C(=O)C1CCOCC1,inactive
7,C[C@@H]1CN([C@@H](C)CO)C(=O)c2cc(NS(=O)(=O)c3cccs3)ccc2O[C@@H](C)CCCCO[C@H]1CN(C)C(=O)Nc1cccc2ccccc12,inactive
8,C[C@H](CO)N1C[C@H](C)[C@@H](CN(C)S(=O)(=O)c2cn(C)cn2)OCc2ccccc2-c2c(n(C)c3ccccc23)C1=O,inactive
9,COc1ccc([Si](C)(C)[C@@H]2[C@@H](CC(=O)N(CCO)Cc3ccccc3)O[C@]3(C(=O)N(Cc4cccc(N5CCCCC5=O)c4)c4ccccc43)[C@H]2C)cc1,inactive
10,C[C@H](CO)N1C[C@H](C)[C@@H](CN(C)C(=O)Nc2ccc(F)cc2)Oc2c(NC(=O)Nc3cccc4ccccc34)cccc2C1=O,inactive
11,Cc1cc(-c2cc[nH]n2)c(C)s1,inactive
12,COc1cccc(NC(=O)N2C[C@H](O)COC[C@@H]3O[C@@H](CC(=O)NCCCN4CCOCC4)CC[C@H]32)c1,inactive
13,C[C@H]1CCCCO[C@H](CN(C)C(=O)C2CCCCC2)[C@@H](C)CN([C@@H](C)CO)C(=O)c2cc(NC(=O)Nc3ccc(F)cc3)ccc2O1,active
14,C[C@@H]1CN([C@H](C)CO)C(=O)c2cc(NC(=O)CCC(F)(F)F)ccc2O[C@@H]1CN(C)C(=O)Nc1ccc(C(F)(F)F)cc1,inactive
15,COc1ccccc1S(=O)(=O)N(C)C[C@H]1Oc2cc(C#CCC(C)C)ccc2S(=O)(=O)N([C@H](C)CO)C[C@@H]1C,inactive
16,COc1ccc(CN(C)C[C@@H]2OCCCC[C@@H](C)Oc3ccc(NC(=O)Nc4cccc5ccccc45)cc3C(=O)N([C@@H](C)CO)C[C@@H]2C)cc1,inactive
17,C[C@@H]1CN([C@@H](C)CO)C(=O)c2cc(NC(=O)Cn3cnnn3)ccc2O[C@H]1CN(C)S(=O)(=O)c1ccc(Cl)cc1,inactive
18,Cc1ccc(S(=O)(=O)N2C[C@H](O)COC[C@H]3O[C@H](CC(=O)NCc4ccc5c(c4)OCO5)CC[C@@H]32)cc1,inactive
19,C[C@H](CO)N1C[C@H](C)[C@H](CN(C)Cc2ccc(Oc3ccccc3)cc2)Oc2c(NC(=O)Nc3ccc(C(F)(F)F)cc3)cccc2C1=O,inactive
20,C[C@@H]1CN([C@@H](C)CO)C(=O)c2cc(NC(=O)Nc3ccc(C(F)(F)F)cc3)ccc2O[C@@H](C)CCCCO[C@H]1CN(C)S(=O)(=O)c1ccc(F)cc1,inactive
